Data taken from PubChem BioAssay (NCI).
Compounds without any hit were thinned out: in the full panel of roughly 83,000, 20% have a hit.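 Note: values are percent growth. 100 is the growth of untreated cells, values between 100 and 0 indicate rising inhibition; between -100 and 0 indicates cell death.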 Activity calls are given as the source filed them. How the source made its calls: active means growth percent below 10; inactive means the rest.

Tests used:
Assay in all cases: NCI-60 one-dose screen, 48 h (100 = growth as untreated, 0 = no growth, -100 = all killed)
Conditions in all cases: 10 µM unless noted
NCI-H23 lung = test system: NCI-H23 lung
NCI-H226 lung = test system: NCI-H226 lung
NCI-H322M lung = test system: NCI-H322M lung
HOP-62 NSCLC = test system: HOP-62 NSCLC
NCI-H460 lung = test system: NCI-H460 lung
HOP-92 NSCLC = test system: HOP-92 NSCLC
NCI-H522 lung = test system: NCI-H522 lung
A549/ATCC NSCLC = test system: A549/ATCC NSCLC
786-0 renal = test system: 786-0 renal
COLO 205 colon = test system: COLO 205 colon
DU-145 prostate = test system: DU-145 prostate
K-562 leukemia = test system: K-562 leukemia
MALME-3M melanoma = test system: MALME-3M melanoma
MDA-MB-231 breast = test system: MDA-MB-231 breast
RXF 393 renal = test system: RXF 393 renal
SF-268 CNS = test system: SF-268 CNS
UACC-257 melanoma = test system: UACC-257 melanoma
M14 melanoma = test system: M14 melanoma
SF-295 CNS = test system: SF-295 CNS
SF-539 CNS = test system: SF-539 CNS

Measured: growth

COc1cc(C2CC(=O)Nc3c2c(C)nn3-c2nc3ccccc3[nH]2)cc(OC)c1OC (stereo unspecified)
inactive: NCI-H23 lung 99.6% | NCI-H226 lung 99.1% | NCI-H322M lung 103% | HOP-62 NSCLC 104% | NCI-H460 lung 100% | HOP-92 NSCLC 89.8% | NCI-H522 lung 94% | A549/ATCC NSCLC 97.7% | 786-0 renal 110% | COLO 205 colon 116% | DU-145 prostate 119% | K-562 leukemia 99.7% | MALME-3M melanoma 106% | MDA-MB-231 breast 91.6% | RXF 393 renal 89.8% | SF-268 CNS 112% | UACC-257 melanoma 96.7% | M14 melanoma 92.3%

COc1ccc(-c2c3c(nc4n[nH]c(-c5ccc(Cl)cc5)c24)-c2ccccc2C(=O)C3=O)cc1
active: NCI-H23 lung -53% | NCI-H460 lung -12.9% | HOP-92 NSCLC 9.32% | NCI-H522 lung -59.7% | 786-0 renal 7.58% | K-562 leukemia 4.49% | MALME-3M melanoma -32.4% | MDA-MB-231 breast -28% | SF-268 CNS -38.8% | M14 melanoma -28.4%
inactive: NCI-H226 lung 42.3% | NCI-H322M lung 84% | HOP-62 NSCLC 29.1% | A549/ATCC NSCLC 35.9% | COLO 205 colon 70.6% | DU-145 prostate 22.4% | RXF 393 renal 14.1% | SF-295 CNS 77.4% | UACC-257 melanoma 11%

COc1ccc(/C=c2/c(=O)[nH]c3nc4sc(C)c(C)c4c(=O)n23)cc1
inactive: NCI-H23 lung 90.7% | NCI-H226 lung 94% | NCI-H322M lung 98.7% | HOP-62 NSCLC 100% | NCI-H460 lung 88.3% | HOP-92 NSCLC 92.6% | NCI-H522 lung 74.4% | A549/ATCC NSCLC 79.7% | 786-0 renal 88.1% | COLO 205 colon 111% | DU-145 prostate 92.6% | K-562 leukemia 81.6% | MALME-3M melanoma 92.6% | MDA-MB-231 breast 97.3% | RXF 393 renal 93.7% | SF-268 CNS 88.5% | SF-539 CNS 92.8% | M14 melanoma 96.2%

CCCCNc1ccc2c3c1cccc3c(=O)n1c3ccccc3nc21
inactive: NCI-H23 lung 60% | NCI-H226 lung 73.7% | NCI-H322M lung 93.5% | HOP-62 NSCLC 81.9% | NCI-H460 lung 48.3% | HOP-92 NSCLC 61.2% | NCI-H522 lung 71.9% | A549/ATCC NSCLC 76.6% | 786-0 renal 102% | COLO 205 colon 85.4% | DU-145 prostate 99.4% | K-562 leukemia 78.8% | MALME-3M melanoma 89.3% | MDA-MB-231 breast 79.8% | RXF 393 renal 104% | SF-268 CNS 101% | SF-539 CNS 103% | M14 melanoma 93.1%

COc1ncc(-c2ccc3ncnc(Nc4cccc(Cl)c4)c3c2)cc1NS(C)(=O)=O
active: NCI-H322M lung -6.97% | HOP-92 NSCLC -14.7% | MALME-3M melanoma -2.69% | RXF 393 renal 7.92%
inactive: NCI-H23 lung 37.4% | NCI-H226 lung 47.2% | HOP-62 NSCLC 56.6% | NCI-H460 lung 28.3% | NCI-H522 lung 33.3% | A549/ATCC NSCLC 15.8% | 786-0 renal 46.2% | COLO 205 colon 41.5% | DU-145 prostate 27.4% | K-562 leukemia 56.3% | MDA-MB-231 breast 43.8% | SF-268 CNS 44.8% | SF-295 CNS 32.1% | M14 melanoma 46.9%

O=C1Nc2ccc(Br)cc2C12CC(c1ccccc1)=NN2 (stereo unspecified)
inactive: NCI-H23 lung 58.7% | NCI-H226 lung 57.3% | NCI-H322M lung 35.2% | HOP-62 NSCLC 51.6% | NCI-H460 lung 18.1% | HOP-92 NSCLC 58.2% | NCI-H522 lung 20% | A549/ATCC NSCLC 31.6% | 786-0 renal 46.8% | COLO 205 colon 30.5% | DU-145 prostate 69.9% | K-562 leukemia 23.8% | MALME-3M melanoma 37.9% | MDA-MB-231 breast 50.6% | RXF 393 renal 61.4% | SF-268 CNS 58.7% | SF-539 CNS 32.9% | M14 melanoma 28.2%

C[C@@]1(N2C(=O)OC[C@@H]2c2ccccc2)C(=O)N([C@H](CC(=O)N2CCC(N3CCCCC3)CC2)C(=O)NCc2cccc(C(F)(F)F)c2)[C@@H]1/C=C/c1ccccc1
inactive: NCI-H23 lung 78.8% | NCI-H226 lung 89.6% | NCI-H322M lung 72.8% | HOP-62 NSCLC 84.7% | HOP-92 NSCLC 64.4% | A549/ATCC NSCLC 54.6% | 786-0 renal 70% | DU-145 prostate 63.5% | MDA-MB-231 breast 31% | RXF 393 renal 61% | SF-268 CNS 63.2% | SF-295 CNS 100%
active: NCI-H460 lung 2.37% | NCI-H522 lung -9.84% | COLO 205 colon -67.1% | K-562 leukemia -40.6% | MALME-3M melanoma -69.5% | UACC-257 melanoma -72.1% | M14 melanoma -54.3%

NC1=CSC2=N/C(=C\c3ccc(Cl)cc3)C(=O)N12
inactive: NCI-H23 lung 72.6% | NCI-H226 lung 80.3% | NCI-H322M lung 95.7% | HOP-62 NSCLC 83.5% | NCI-H460 lung 62.1% | HOP-92 NSCLC 69.5% | NCI-H522 lung 33.8% | A549/ATCC NSCLC 74.2% | 786-0 renal 81.4% | COLO 205 colon 90% | DU-145 prostate 77.9% | K-562 leukemia 40.1% | MALME-3M melanoma 64.9% | MDA-MB-231 breast 83.2% | RXF 393 renal 65.7% | SF-268 CNS 90.4% | SF-539 CNS 90.4% | M14 melanoma 76.8%
